We go through 68 compounds from ChEMBL document CHEMBL3988442, “University of Dundee, Small-Polar-MMV Screening Library” (2021).

The structures appear in SMILES notation. Screen size: about 53,000 compounds; about 900 (1.7%) showed an effect of 50% or more. Shown is part of a subset that was picked to be rich in strong results.

For the test, the system named is Mycobacterium tuberculosis. Kind of test: Cornell - Phenotypic assay to identify agents that inhibit growth of Mycobacterium tuberculosis. Further details: scale not given: direction of the effect not stated beside the values. The class given is functional. As to conditions: 10 mM as filed; unlikely as a test dose.
Turning to `CCS(=O)(=O)NCCCNc1cc(N2CCCC2CO)ncn1` (stereo not drawn), the “Percent Effect” value is on record as 22.16%.
On to `Cn1ccnc1SCC(=O)NCc1ccc2c(c1)CCC(=O)N2`, for which the “Percent Effect” value is -11.99%.
As to `CCC(C)NC(=O)c1snnc1-c1ccc(OC)cc1` (stereo not drawn), the “Percent Effect” value was 21.58%.
`CN(C)c1ncc(NS(=O)(=O)c2ccc(OC(F)(F)F)cc2)cn1`: the “Percent Effect” value amounted to 23.91%.
As for `Cc1cc(CN2CCN(CC3CC3)[C@@H]3CS(=O)(=O)C[C@@H]32)cc(C)c1O`, the “Percent Effect” value is on record as 106.4%.
As for `CCn1ccnc1CN1CCCN(C(=O)COC2CCCC2)CC1`, the “Percent Effect” value amounted to -24.49%.
With `Cc1csc(C(Cc2ccsc2)NC(=O)CN(C)Cc2ccccn2)n1.Cl` (stereo not drawn), the “Percent Effect” value came to 68.23%.
The same measure for `CCOCc1cnc2n1CCN(C(=O)c1cccc3c1OCCO3)C2C` (stereo not drawn): -10.91%.
The same measure for `CC(=O)N1CCN(c2cc(C)ncn2)CC(CO)C1` (stereo not drawn): 21.65%; for `Cc1cc2ccccc2n1CCC(=O)N1CCCC1Cn1cccn1` (stereo not drawn): 91.97%.
For `Cc1ccc(-n2cc(S(=O)(=O)Nc3cccc(C(=O)O)c3C)cn2)cc1`, the “Percent Effect” value is 9.419%.
The same measure for `CCN(CC)c1nc(Nc2cccc(C(=O)O)c2)nc2ccccc12`: -13.69%; for `O=C(N1CCOCC1)N1C[C@H]2CN(Cc3nccs3)C[C@H]2C1.O=C(O)C(F)(F)F`: 17.29%; for `O=C(NCCO)Nc1cnc2cc(Cl)ccc2c1O`: 103.7%.
Consider `CCC(O)c1nc2c([nH]1)CC(C)(C)CNC2=O` (stereo not drawn), for which the “Percent Effect” value is recorded as -22.87%.
In the case of `COc1ccc(OC)c(C2CC(=O)Nc3nc(N4CCOCC4)sc32)c1` (stereo not drawn), the “Percent Effect” value was 77.37%.
Turning to `CC(C)N(C(=O)CCc1ccco1)C1CCOCC1`, the “Percent Effect” value is reported as 2.754%.
The same measure for `Cc1noc(C)c1CNC(=O)Nc1ccc(N2CCSCC2)cc1`: 104.5%.
On to `O=C(CCN1CCCC1)N1CC[C@@H](c2ccc3ccccc3c2)[C@H](O)C1`, for which the “Percent Effect” value worked out at 59.79%.
As for `COCCN1CCC(NCc2c(C(C)C)nn(C)c2N(C)C)CC1`, the “Percent Effect” value was determined as 39.85%.
As to `CNC(=O)c1cc(NC(=O)NC(C)CCc2cccn2C)ccc1F` (stereo not drawn), the “Percent Effect” value is reported as -1.57%.
As for `Nc1cc(N2CCCC(COc3ccc(F)cc3)C2)nc(N)n1` (stereo not drawn), the “Percent Effect” value was -4.088%.
In the case of `CC(C)(C)OC(=O)N1CCCc2ccc(NCc3ncc[nH]3)cc21`, the “Percent Effect” value was -12.48%.
In the case of `CN(CCCc1cnn(C)c1)Cc1cc2n(n1)CCCN(C)C2`, the “Percent Effect” value was 2.304%.
For the compound `Cc1ccc(-c2nc(CCNC(=O)NCC(C)(C)C(N)=O)co2)cc1`, the “Percent Effect” value was determined as -1.516%.
For the compound `CCN1CCn2c(C)cnc2C12CCN(C(=O)c1cscn1)CC2.O=C(O)C(F)(F)F.O=C(O)C(F)(F)F`, the “Percent Effect” value is listed as -12.15%.
For the compound `O=C(c1cc(COc2ccc3c(c2)OCO3)[nH]n1)N1CCOCC1`, the “Percent Effect” value came to 35.93%.
For `Cc1nc(Nc2cnccn2)cc(C2CCCN(C(C)C)C2)n1` (stereo not drawn), the “Percent Effect” value was -5.253%.
With `Cc1oncc1C(=O)N1CCC2(CC1)CC(N1CCOCC1)C2.O=C(O)C(F)(F)F`, the “Percent Effect” value is on record as 14.16%.
Turning to `O=C(O)c1cc(/C=C/c2ccccc2)ncn1`, the “Percent Effect” value stood at 65.58%.
Turning to `Cc1noc(NC(=O)c2ccccc2)n1`, the “Percent Effect” value turned out to be -1.268%.
`COc1ccc(C2CCCN2C(=O)Nc2ccc(OC)nc2)cc1` (stereo not drawn): the “Percent Effect” value is 1.248%.
The result for `COc1ccccc1CCN(C)C(C)c1nc(-c2cccnc2)no1` (stereo not drawn) reads -40.91%.
For the compound `C=Cn1ncc(CN2C[C@@H]3CCCN3C[C@@H]2CCSC)c1C`, the “Percent Effect” value is listed as -11.11%.
The same measure for `CCOc1ccc(NC(=O)c2cc(C)c(C)o2)cc1CO`: 22.28%; for `COc1cccc(OC)c1CNC(Cc1ccsc1)c1ccc(C)cn1` (stereo not drawn): 62.45%.
In the case of `CCN1CCN(c2nsc(-c3cccnc3)c2C#N)CC1`, the “Percent Effect” value was 8.063%.
As to `COCc1nn(Cc2ccc(Br)s2)c(=O)o1`, the “Percent Effect” value is reported as 6.613%.
Consider `Cc1noc(NC(=O)c2ccc(C)c(F)c2)n1`, for which the “Percent Effect” value came to 108.6%.
As to `CN1CC(=O)c2sc(NCCc3ccccc3)nc2C1`, the “Percent Effect” value is -47.63%.
The same measure for `O=C(COc1coc(CN2CCOCC2)cc1=O)c1ccc(Cl)cc1`: 4.659%; for `NC(=O)c1ccc(NC(=O)Cn2cc(I)cn2)cc1`: 12.21%; for `C1CC(CN2C[C@H]3CC[C@@H]2CN(Cc2noc(C4CCCC4)n2)C3)C1`: 50.34%.
On to `Cn1cccc1C(O)CNC(=O)c1ccc(F)c(F)c1` (stereo not drawn), for which the “Percent Effect” value is on record as 19.39%.
On to `Cc1nc(NC2CCN(S(=O)(=O)c3ccccc3)CC2)[nH]c(=O)c1C`, for which the “Percent Effect” value came out at -2.855%.
Consider `Cc1nn(CCNc2ncnc3c2NC(=O)CN3)c(C)c1Cl`, for which the “Percent Effect” value is recorded as 45.57%.
As to `COCC1CCN(C(=O)c2cn(Cc3cccc(C(F)(F)F)c3)nn2)C1` (stereo not drawn), the “Percent Effect” value is 30.37%.
As to `CCN(Cc1nc(C)no1)C(=O)C1CC(=O)N(Cc2ccccn2)C1` (stereo not drawn), the “Percent Effect” value was 0.6142%.
On to `CO[C@@H]1CCN(Cc2nccs2)C[C@@H]1Cc1cccc(C)c1.O=C(O)C(F)(F)F`, for which the “Percent Effect” value is recorded as 58.64%.
For the compound `Cc1nc(C)c2c(n1)CCN(Cc1ccco1)CC2`, the “Percent Effect” value is -0.9283%.
With `Cn1cc(CN2CCCCC2c2ccc(-c3cccc(Cl)c3)nc2)cn1` (stereo not drawn), the “Percent Effect” value was determined as 30.06%.
As to `CCCC(=O)N(CCCN1CCOCC1)c1nc2c(Cl)cccc2s1.Cl`, the “Percent Effect” value was found to be 9.811%.
On to `O=C(NCC[S+]([O-])c1ccccc1)c1ccc2[nH]c(=O)[nH]c2c1` (stereo not drawn), for which the “Percent Effect” value was 15.24%.
As for `COC(=O)COc1c(F)cc(Br)cc1C(C)=O`, the “Percent Effect” value is -28.15%.
For `Cn1nc(CN2CCCC2)c2c1CN(c1cnccn1)CC2.O=C(O)C(F)(F)F.O=C(O)C(F)(F)F`, the “Percent Effect” value is -1.06%.
In the case of `CNS(=O)(=O)c1cccc(S(=O)(=O)Nc2ncc(C)s2)c1`, the “Percent Effect” value was found to be 51.19%.
As to `CN(C)c1nccnc1C1CCN(c2cnccn2)CC1`, the “Percent Effect” value worked out at 17.38%.
`Cl.c1ccc(CCNc2cccc(C3CCCNC3)n2)cc1` (stereo not drawn): the “Percent Effect” value is reported as 12.44%.
For `Cc1nnc(C(C)N2CCc3[nH]c4ccccc4c3C2)o1` (stereo not drawn), the “Percent Effect” value is listed as 28.26%.
The result for `O=C(C1=CCCC1)N1C[C@@H]2COC[C@]2(COCc2ccncc2)C1` reads -20.46%; that for `NC(=O)C1CCN(C(=O)NCc2ccc(-c3ccn[nH]3)cc2)CC1`, -27.61%.
`O=S(=O)(Nc1c(F)cccc1N1CCCC1)c1cncc(F)c1`: the “Percent Effect” value is on record as 35.26%.
For `O=C1CCC(=O)N1c1nn(Cc2ccc(F)cc2)cc1Cl`, the “Percent Effect” value is given as -47.77%.
Consider `NC(=O)c1cn2cc(-c3ccccc3Cl)n(CC3CC3)c(=O)c2n1`, for which the “Percent Effect” value is given as 14.04%.
As for `Cc1cc(N2CCN(C3CCOCC3)CC(C(=O)N(C)C)C2)ncn1` (stereo not drawn), the “Percent Effect” value worked out at 3.983%.
For the compound `O=C(O)CC(CC(=O)N(Cc1ccsc1)C1CC1)c1cccs1` (stereo not drawn), the “Percent Effect” value is given as 15.88%.
`O=c1[nH]cc(N2CCCCC2)c(=O)[nH]1`: the “Percent Effect” value is on record as 4.601%.
With `Cc1nnc(N(CCC#N)CCC#N)s1`, the “Percent Effect” value is 53.32%.
